Screen size: about 86,000 compounds; about 1,200 (1.4%) were called active. The full list was thinned out, with actives kept by preference. A number with no mark means an inactive call. Rule as the data show it: active = activity above about 200%; inactive = the rest.

Chain of Estrogen receptor (Homo sapiens) (P03372 whole entry, looked up, the tested form may be a part): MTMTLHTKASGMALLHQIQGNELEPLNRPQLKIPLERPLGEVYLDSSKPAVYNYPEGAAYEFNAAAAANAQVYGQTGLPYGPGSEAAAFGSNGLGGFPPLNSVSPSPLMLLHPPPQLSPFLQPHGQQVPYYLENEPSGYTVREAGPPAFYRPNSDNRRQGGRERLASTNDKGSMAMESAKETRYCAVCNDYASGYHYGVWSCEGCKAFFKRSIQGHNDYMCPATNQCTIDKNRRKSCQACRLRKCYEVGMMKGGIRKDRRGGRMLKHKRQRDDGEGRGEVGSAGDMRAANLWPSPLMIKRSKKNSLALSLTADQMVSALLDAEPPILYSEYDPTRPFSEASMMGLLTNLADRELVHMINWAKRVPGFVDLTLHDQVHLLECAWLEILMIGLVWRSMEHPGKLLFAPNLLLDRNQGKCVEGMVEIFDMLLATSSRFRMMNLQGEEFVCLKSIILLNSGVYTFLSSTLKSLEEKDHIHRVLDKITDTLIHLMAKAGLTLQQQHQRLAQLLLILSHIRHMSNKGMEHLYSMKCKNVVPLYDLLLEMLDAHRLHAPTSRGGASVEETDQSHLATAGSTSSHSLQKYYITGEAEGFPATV

This test concerns the target Estrogen receptor (Homo sapiens) (UniProt P03372). Description: enhancers of ERα–SRC-1 coactivator binding, primary screen, biochemical, TR-FRET, ERα LBD, low estradiol (AID 639).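 Also: binding measured in presence of low estradiol as agonist stimulus; 0% = peptide alone without receptor and 100% = receptor with peptide.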 The following applies: TR-FRET ERalpha-LBD/SRC-Cy5 coactivator binding, 2 h; at 25.6 µM; hits give high values; 100 = basal binding, no effect. A general note: TR-FRET usually uses a lanthanide donor and a delayed reading to cut background.
Turning to `O=C(c1ccc2c(c1)OCO2)N1CCN(C(=O)c2ccco2)CC1`, the coactivator binding (% of control) is 103%.

In the case of `CCOc1ccc(CC(=O)Nc2ccc(S(=O)(=O)Nc3cc(C)on3)cc2)cc1OCC`, the coactivator binding (% of control) was 311% [fluorescence artefact?] (active).

For `CC1CCc2c(sc3nc4n(c(=O)c23)CCS4)C1` (stereo unspecified), the coactivator binding (% of control) is 96.2%.

Regarding `N#CC(=C1SC=CS1)c1nc(-c2ccccc2)cs1`, the coactivator binding (% of control) was 206% (active).

Consider `O=C(Oc1ccc(-c2nc(-c3ccccn3)no2)cc1)c1ccccc1`, for which the coactivator binding (% of control) was 210% (active).

As to `CCSc1nc(-c2ccc(OC)cc2)cc(-c2ccc(OC)cc2)c1C#N`, the coactivator binding (% of control) is 371% [fluorescence artefact?] (active).

As for `CCN1CCN(Cc2c(O)ccc3c(=O)c(-c4ccc(OC)c(OC)c4)c(C(F)(F)F)oc23)CC1`, the coactivator binding (% of control) was 109%.

As for `CCN1C(=O)/C(=C\N2CCOCC2)SC1=S`, the coactivator binding (% of control) was 93%.

`COc1cccc(NC(=O)Cc2ccc(C)cc2)c1`: the coactivator binding (% of control) is 96.3%.

For the molecule `C/C(=N\NS(=O)(=O)c1ccc(Br)cc1)c1cccs1`, the coactivator binding (% of control) was 101%.

For the molecule `COCCCNC(=O)CN1CCN(Cc2ccccc2Cl)C1=O`, the coactivator binding (% of control) is 107%.

For the molecule `CCc1ccc(CNC(=O)C2CC(=O)N(CCc3ccc(C)cc3)C2)cc1` (stereo unspecified), the coactivator binding (% of control) is 115%.

For `CCN1C(=O)/C(=C\N2CCN(c3cccc(Cl)c3)CC2)SC1=S`, the coactivator binding (% of control) was 413% [fluorescence artefact?] (active).

Consider `CCOc1ccc(N=C2NC(=O)S/C2=C\c2ccc(O)cc2)cc1`, for which the coactivator binding (% of control) was 179%.

For the molecule `CC(C)(C)n1nnnc1C(c1ccc(Cl)cc1)N1CCSCC1` (stereo unspecified), the coactivator binding (% of control) is 105%.

Turning to `COc1ccc(CC(=O)Nc2ccc(-c3nnc(-c4ccc(C)cc4)o3)cc2)cc1`, the coactivator binding (% of control) is 359% [fluorescence artefact?] (active).

For `N#CC(=C1CCCC1)c1nc(-c2ccc(Cl)cc2)cs1`, the coactivator binding (% of control) is 103%.

Take `CCOC(=O)c1c(C)oc2cc(Br)c(OCC(N)=O)cc12`: the coactivator binding (% of control) is 156%.

For `COc1ccc2c(c1)cc1n2CCN=C1NN`, the coactivator binding (% of control) was 90.7%.

Consider `C#CCN(N(C)c1ncc(C(F)(F)F)cc1Cl)S(=O)(=O)c1ccc2ccccc2c1`, for which the coactivator binding (% of control) was 165%.

Regarding `CCOC(=O)c1cnc(SCC(=O)Nc2cccc(OC)c2)nc1N`, the coactivator binding (% of control) was 113%.

Take `CCN(CC)C(=O)CSc1nnc(-c2cccc(OC)c2)o1`: the coactivator binding (% of control) was 105%.

Regarding `CCOc1ccc2cc(C#N)c(SCC(=O)OC)nc2c1`, the coactivator binding (% of control) is 260% [fluorescence artefact?] (active).

Take `c1ccc(-c2noc(-c3cccs3)n2)nc1`: the coactivator binding (% of control) was 118%.

For the molecule `COc1ccc(-n2c(C)cc(C(=O)CSc3nnc(-c4cccs4)o3)c2C)cc1`, the coactivator binding (% of control) was 201% (active).

Regarding `CC1(C)C2CCC13CS(=O)(=O)NC3C2` (stereo unspecified), the coactivator binding (% of control) was 96.5%.

For the molecule `COc1ccc(C(=O)Cn2nnc(-c3ccc(N4CCOCC4)cc3)n2)cc1OC`, the coactivator binding (% of control) is 240% (active).

`O=C(Nc1ccc(Br)cc1)c1cccc(NC(=O)C2C3CC4OC(=O)C2C4C3)c1` (stereo unspecified): the coactivator binding (% of control) was 115%.

In the case of `O=C(NCCc1ccc(Cl)cc1)C1CC(=O)N(C2CCCCC2)C1` (stereo unspecified), the coactivator binding (% of control) is 133%.

With `CCC(c1nnnn1C1CCCC1)N1CCN(C(=O)c2ccco2)CC1` (stereo unspecified), the coactivator binding (% of control) is 240% [fluorescence artefact?] (active).

Regarding `CC(C)c1nc2oc3c(N4CCN(C)CC4)ncnc3c2c2c1CCC2`, the coactivator binding (% of control) is 373% [fluorescence artefact?] (active).

Consider `CCOC(=O)c1cnc(-n2nc(C)cc2C)nc1-n1nc(C)cc1C`, for which the coactivator binding (% of control) is 116%.

On to `COc1cc(-c2nc(-c3ccncc3)no2)cc(OC)c1OC`, for which the coactivator binding (% of control) is 87.6%.

As to `COc1ccc(N2CCN(C(=O)CSc3nc4cc(OC)c(OC)cc4cc3C#N)CC2)cc1`, the coactivator binding (% of control) is 101%.

Regarding `COC(=O)CSc1nc(C)c2ccc(OC)cc2n1`, the coactivator binding (% of control) was 100%.

Regarding `Cc1cc(C)nc(N2CCN(c3ncnc4c3oc3ccccc34)CC2)n1`, the coactivator binding (% of control) was 144%.

For `CO/N=C(/CS(=O)(=O)c1ccc(Br)cc1)c1ccc(OC)cc1`, the coactivator binding (% of control) is 94.8%.

On to `CCOC(=O)c1cc2cc(-c3c(C(=O)OCC)oc4cc(O)cc(O)c4c3=O)ccc2o1`, for which the coactivator binding (% of control) was 72.5%.

With `COc1ccc(CN(C(=O)CSc2nnc(-c3ccc(OC)c(OC)c3)o2)c2ccc(F)cc2)cc1`, the coactivator binding (% of control) is 95.1%.

For the molecule `CCS(=O)(=O)N1CCC(C(=O)N2CCN(c3ccccc3)CC2)CC1`, the coactivator binding (% of control) is 103%.

As for `Cc1nc(N2CCOCC2)nc2c1CCCC2`, the coactivator binding (% of control) is 111%.

Turning to `Cc1nc(NC(=O)CN(C)S(=O)(=O)c2ccc(Cl)cc2)sc1C`, the coactivator binding (% of control) is 105%.

As for `CCC(=O)Nc1nc2ccccc2n1Cc1ccccc1C`, the coactivator binding (% of control) was 117%.

As to `Cc1cccc(NC(=O)c2sc3nc4c(c(-c5ccco5)c3c2N)CCC4)c1`, the coactivator binding (% of control) is 104%.

Regarding `CCOC(=O)CN(Cc1ccc(OC)c(OC)c1)S(=O)(=O)c1ccc(OC)cc1`, the coactivator binding (% of control) was 114%.

As for `CC1Cc2ccccc2N1C(=O)CSc1nc2ccccc2o1` (stereo unspecified), the coactivator binding (% of control) was 111%.

Regarding `CCOc1ccc(C(=O)NCCCN2CCCC2=O)cc1`, the coactivator binding (% of control) was 96%.

For `CCC(C(=O)NC1CCCC1)N(C(=O)c1snc(C(N)=O)c1N)c1ccc2c(c1)OCCO2` (stereo unspecified), the coactivator binding (% of control) is 244% [fluorescence artefact?] (active).

For `CCCn1c(SCC(=O)Nc2cccc(C(=O)OCC)c2)nnc1-c1ccoc1C`, the coactivator binding (% of control) is 97.2%.

On to `COc1ccc(C2(CNC(=O)C(c3ccccc3)c3ccccc3)CCOCC2)cc1OC`, for which the coactivator binding (% of control) was 103%.

Turning to `CCOC(=O)c1csc(NC(=O)c2ccc(S(=O)(=O)N3CCCC3)cc2)n1`, the coactivator binding (% of control) is 108%.

As to `Cn1c(=O)c2c(ncn2CC(COCc2ccccc2Cl)OCc2ccccc2Cl)n(C)c1=O` (stereo unspecified), the coactivator binding (% of control) was 112%.

As to `Cn1c(C(=O)NCCCN2CCN(c3cccc(Cl)c3)CC2)cc2c(=O)n(C)c3ccccc3c21`, the coactivator binding (% of control) is 132%.

For `O=C(C(NS(=O)(=O)c1cccc2nsnc12)c1ccccc1)N1CCN(c2ccccc2)CC1` (stereo unspecified), the coactivator binding (% of control) was 102%.

In the case of `O=C(Cn1nnc(-c2ccc(CN3CCOCC3)cc2)n1)NC1CCCCC1`, the coactivator binding (% of control) is 123%.

For `CCOc1ccccc1C1C(C(=O)OC)=CN(C)C=C1C(=O)OC`, the coactivator binding (% of control) is 93.7%.

For the molecule `CCN(CC)C(=O)CSc1nnc(CNc2ccc(F)cc2)n1Cc1ccco1`, the coactivator binding (% of control) is 86.8%.

As for `N#C/C(=C1\CCCN1)c1nc(-c2ccccc2)cs1`, the coactivator binding (% of control) is 116%.

With `COC(=O)COc1ccc(S(=O)(=O)N2CCOCC2)cc1`, the coactivator binding (% of control) was 108%.

Regarding `COCCNC(=O)Cn1cc(C(=O)c2cccs2)c2ccccc21`, the coactivator binding (% of control) is 102%.

Turning to `CCOc1cc(C(=O)Nc2c(C)ccc3nsnc23)cc(OCC)c1OCC`, the coactivator binding (% of control) was 78.1%.

Turning to `CC(Oc1ccc(Cl)cc1)C(=O)Nc1ncccn1` (stereo unspecified), the coactivator binding (% of control) is 220% (active).

For the molecule `CCOc1ccc(CNC(=O)C2CCC(=O)N2C2CCCC2)cc1OC` (stereo unspecified), the coactivator binding (% of control) is 131%.

For `CSc1nnc2c(n1)OC(c1cn(C)c3ccccc13)N(C(C)=O)c1ccccc1-2` (stereo unspecified), the coactivator binding (% of control) was 120%.

Take `Cc1cccc2cc(C#N)c(N3CCCC3)nc12`: the coactivator binding (% of control) was 109%.

In the case of `CCCCCN1CC(O)=C(c2nc(-c3ccc(Cl)cc3)cs2)C1=N`, the coactivator binding (% of control) is 293% [fluorescence artefact?] (active).

For `CSc1nnc2c(n1)OC(c1ccsc1)N(C(C)=O)c1ccccc1-2` (stereo unspecified), the coactivator binding (% of control) was 348% (active).

Take `Cc1cc(Cl)c(S(=O)(=O)N(C)C)cc1OCC(N)=O`: the coactivator binding (% of control) was 103%.

As to `COC(=O)C(C(=O)Nc1cccc(C)n1)C1CCCCCC1` (stereo unspecified), the coactivator binding (% of control) was 76.6%.

`O=C(NCc1ccco1)c1cccn2c(=O)c3cc(Br)ccc3nc12`: the coactivator binding (% of control) was 232% [fluorescence artefact?] (active).

`Cc1c(-c2ccccc2)nc(N)c(C#N)c1-c1cccs1`: the coactivator binding (% of control) is 155%.

As for `COc1ccc(NC(=O)CSc2nnc(-c3cccs3)n2Cc2ccco2)cc1OC`, the coactivator binding (% of control) was 95.3%.

Regarding `Cc1cc(NC(=O)CCC(=O)N(CC(=O)NCC2CCCO2)c2ccccc2C)no1` (stereo unspecified), the coactivator binding (% of control) was 101%.

`O=c1c2ccccc2nc2n1C1(CCCCC1)Cc1ccccc1-2`: the coactivator binding (% of control) was 109%.

For `O=c1[nH][nH]c(C(F)(F)F)c1C=NCc1ccccc1Cl`, the coactivator binding (% of control) was 109%.

As for `COC(=O)c1ccc(NC(=O)C23CC4CC(C2)CC(n2cnc(Cl)n2)(C4)C3)cc1`, the coactivator binding (% of control) is 101%.

In the case of `Cc1ccc(OCC(=O)Nc2ccc(-c3nnc(-c4ccco4)o3)cc2)cc1`, the coactivator binding (% of control) is 172%.

`Cc1cccc(S(=O)(=O)CC(=O)Nc2nc(-c3ccccc3)cs2)c1`: the coactivator binding (% of control) was 103%.

On to `Cc1nc(N2CCN(c3ncccn3)CC2)c2oc3ccccc3c2n1`, for which the coactivator binding (% of control) was 207% [fluorescence artefact?] (active).

With `Cn1c(C(=O)NCCc2ccsc2)cc2c(=O)n(C)c3ccccc3c21`, the coactivator binding (% of control) was 278% (active).

With `O=C(CSc1nnc(-c2ccc(NS(=O)(=O)c3ccccc3)cc2)o1)NCC1CCCO1` (stereo unspecified), the coactivator binding (% of control) was 103%.

For `CCOC(=O)c1ccc2c(c1)nc(C)n2CC`, the coactivator binding (% of control) is 89.8%.

Take `CCCNC(=S)N1CCC(NC(=O)C23CC4CC(CC(C4)C2)C3)CC1`: the coactivator binding (% of control) is 108%.

`CN(C)c1ccc(CNC2C3CC4CC(C3)CC2C4)cc1` (stereo unspecified): the coactivator binding (% of control) was 105%.

As to `CC(N)C12CC3CC(CC(O)(C3)C1)C2` (stereo unspecified), the coactivator binding (% of control) is 105%.

With `Cc1cc(C)nc(-n2nc(C)cc2NC(=O)c2ccc(Br)o2)n1`, the coactivator binding (% of control) is 427% (active).

With `O=c1[nH]c(SCc2ccccc2)nnc1-c1ccccc1`, the coactivator binding (% of control) is 103%.

Take `COc1ccc(CCNC(=O)CN(c2ccccc2)S(C)(=O)=O)cc1OC`: the coactivator binding (% of control) was 76.4%.

For `CCOC(=O)c1c(N=CN(C)C)c(C#N)c2n1CCCC2`, the coactivator binding (% of control) was 111%.

In the case of `CC(C)OCCCNC(=O)C1CC(=O)N(C2CCCCCCC2)C1` (stereo unspecified), the coactivator binding (% of control) was 80.7%.

Take `O=C(CSc1nc2cccnc2n1Cc1ccccc1)N1CCc2ccccc21`: the coactivator binding (% of control) was 156%.

These data come from PubChem BioAssay AID639 (Emory University Molecular Libraries Screening Center, 2007).
